The values that follow come from paper PMC5540273 (PLoS ONE, 2017).

Among the test systems are KIT-autoinhibited; KIT; LATS1; LATS2.
Settings in all cases: concentration: 1 μM, replicates: in singlicate; n = 1
The test system of assay [1] is JAK1(JH2domain-pseudokinase).
The subject of assay [2] is JAK2(JH1domain-catalytic).
Assay [3] deals with JAK3(JH1domain-catalytic).
The next assay relates to T1, JNK1.
T1 construct: gene MAPK8

Another assay deals with T2, JNK2.
T2 construct: gene MAPK9

A further assay concerns T3, JNK3.
T3 construct: gene MAPK10
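Further: KINOMEscan kinase panel screen.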

On to `COc1cc(Nc2nccc(N3CCC(NC(=O)c4cc5ccccc5s4)C3)n2)cc(OC)c1OC` (stereo not drawn) [GSK1379760], for which the “%Inh” value in assay [1] stood at 0%; in assay [2], 76%; in assay [3], 0%; in the assay on JNK1 it was 17%; in the assay with JNK2 it was 16%; in the assay with JNK3, 23%. Further, the “%Inh” value came out at 0% in the assay on KIT-autoinhibited, 36% in the assay with KIT, 57% in the assay on LATS1 and 5% in the assay with LATS2.
In the case of `C[C@@H](Oc1cc(-n2cnc3cc(-c4ccnc(NCCS(C)(=O)=O)c4)ccc32)sc1C(N)=O)c1ccccc1Cl` [GSK907232], the “%Inh” value was determined as 0% in assay [1]; 50% in [2]; 66% in assay [3]; 0% in the assay with JNK1; 10% in the assay with JNK2; 1% in the assay on JNK3. The “%Inh” value is listed as 0% in the assay with KIT-autoinhibited, 80% in the assay with KIT, 0% in the assay on LATS1 and 0% with LATS2.
On to `Nc1ncnc2c1nc(-c1ccccc1)n2-c1ccccc1` [SKF-97293], for which the “%Inh” value worked out at 6% in [1]; 62% in assay [2]; 7% in assay [3]; 11% with JNK1; 17% in the assay with JNK2; 0% in the assay with JNK3. Moreover, the “%Inh” value came to 11% in the assay on KIT-autoinhibited, 0% in the assay with KIT, 35% with LATS1 and 0% in the assay on LATS2.
Turning to `CN1CCN(CCCNc2nccc(-c3c(-c4ccc(F)cc4)nn4cc(C(F)(F)F)ccc34)n2)CC1` [GW621581], the “%Inh” value in assay [1] came out at 0%; in assay [2], 32%; in [3], 0%; in the assay on JNK1 it was 58%; in the assay on JNK2, 91.7%; in the assay with JNK3, 91.9%. Moreover, the “%Inh” value is on record as 0% in the assay on KIT-autoinhibited, 7% in the assay on KIT, 0% with LATS1 and 0% in the assay with LATS2.
In the case of `CC(=O)Nc1nc2cnc(Nc3cc(NC(=O)c4cccc(C5(C#N)CC5)c4Cl)ccc3C)nc2s1`, the “%Inh” value in [1] worked out at 9%; in assay [2], 0%; in assay [3], 0%; in the assay with JNK1, 0%; with JNK2 it was 0%; in the assay with JNK3 it was 0%. In addition, the “%Inh” value with KIT-autoinhibited came out at 0%; with KIT, 99.8%; in the assay with LATS1 it was 26%; in the assay on LATS2, 0%.
For the molecule `O=C(Nc1cccc(-c2nn3ncccc3c2-c2ccnc(Nc3ccccc3)n2)c1)c1c(F)cccc1F` [GSK198271], the “%Inh” value in assay [1] amounted to 0%; in [2] it was 2%; in assay [3], 0%; in the assay on JNK1, 31%; with JNK2, 56%; in the assay with JNK3 it was 21%. For the same molecule, the “%Inh” value is given as 20% in the assay on KIT-autoinhibited, 100% with KIT, 0% in the assay with LATS1 and 0% in the assay with LATS2.
Turning to `Cl.Cl.NCC(NCc1ccc(-c2ccnc3[nH]ccc23)s1)c1ccccc1` (stereo not drawn) [GSK1321565], the “%Inh” value in assay [1] is 0%; in [2] it was 96.9%; in assay [3], 100%; in the assay with JNK1 it was 24%; in the assay with JNK2 it was 14%; with JNK3 it was 4%. Further, the “%Inh” value worked out at 0% in the assay with KIT-autoinhibited, 25% in the assay on KIT, 62% with LATS1 and 95% in the assay with LATS2.
For the molecule `CCCCc1nn2ncccc2c1-c1ccnc(Nc2ccc(N3CCN(C)CC3)cc2)n1` [GW684941], the “%Inh” value was 4% in assay [1]; 87% in assay [2]; 27% in assay [3]; 95.1% with JNK1; 98.9% in the assay on JNK2; 97.6% in the assay on JNK3. The “%Inh” value in the assay on KIT-autoinhibited was determined as 97%; in the assay on KIT, 100%; with LATS1, 0%; with LATS2, 0%.
With `CCS(=O)(=O)c1ccc(OC)c(Nc2nccc(-c3c(-c4cccc(NC(=O)c5c(F)cccc5F)c4)nn4ncccc34)n2)c1` [GSK326180], the “%Inh” value is 0% in assay [1]; 0% in assay [2]; 0% in assay [3]; 32% in the assay on JNK1; 68% with JNK2; 46% in the assay with JNK3. The “%Inh” value with KIT-autoinhibited amounted to 0%; in the assay on KIT, 32%; with LATS1, 0%; with LATS2, 2%.
In the case of `CC(C)c1nc(-c2cccc(NS(=O)(=O)c3c(F)cccc3F)c2F)c(-c2ccnc(Nc3ccc(N4CCOCC4)nc3)n2)s1` [GSK2008607], the “%Inh” value in assay [1] is recorded as 0%; in assay [2], 91.2%; in assay [3], 99.6%; with JNK1, 3%; in the assay on JNK2 it was 40%; with JNK3, 15%. Moreover, the “%Inh” value was found to be 0% in the assay on KIT-autoinhibited, 99.9% with KIT, 0% in the assay on LATS1 and 11% in the assay on LATS2.
On to `CN(c1ccc(NC(=O)Nc2cc(C(F)(F)F)ccc2F)cc1)c1ccnc(Nc2ccc(S(N)(=O)=O)cc2)n1` [GW809893], for which the “%Inh” value in assay [1] came to 16%; in [2], 94.7%; in assay [3] it was 51%; with JNK1, 8%; with JNK2, 51%; in the assay with JNK3, 0%. Also, the “%Inh” value with KIT-autoinhibited is listed as 16%; with KIT it was 99.5%; in the assay on LATS1, 0%; in the assay on LATS2, 0%.
As to `Cc1occc1-c1ncc(OC[C@@H](N)Cc2c[nH]c3ccccc23)cc1-c1ccc2[nH]nc(C)c2c1.O=C(O)C(F)(F)F` [GSK682037], the “%Inh” value in assay [1] is 0%; in assay [2], 5%; in assay [3], 0%; in the assay with JNK1 it was 24%; in the assay on JNK2, 55%; with JNK3, 12%. The “%Inh” value with KIT-autoinhibited was found to be 0%; in the assay on KIT it was 21%; in the assay on LATS1 it was 93.9%; with LATS2, 94.8%.
On to `CN1CCN(Cc2cccc(-c3ccc4c(Nc5ccc(Oc6ccccc6)cc5)ccnc4c3)c2)CC1` [GW578342], for which the “%Inh” value (in [1]; in assay [2]; in assay [3]; in the assay with JNK1; in the assay with JNK2; in the assay on JNK3) was 0% throughout. For the same molecule, the “%Inh” value in the assay on KIT-autoinhibited amounted to 11%; in the assay with KIT, 93.7%; in the assay with LATS1, 10%; with LATS2 it was 0%.
For the molecule `Cl.Cl.NCC(NC(=O)c1cc(-c2ccccc2)c(-c2ccnc3[nH]ccc23)s1)c1ccccc1` (stereo not drawn) [GSK1321561], the “%Inh” value in assay [1] is given as 0%; in [2], 41%; in assay [3], 50%; in the assay with JNK1, 48%; with JNK2, 57%; in the assay on JNK3 it was 45%. Moreover, the “%Inh” value was found to be 0% with KIT-autoinhibited, 12% with KIT, 3% with LATS1 and 11% with LATS2.
Regarding `COc1cc(Nc2nccc(-c3c(-c4cccc(NC(=O)c5c(F)cccc5F)c4)nn4ccccc34)n2)cc(OC)c1OC` [GSK323521], the “%Inh” value in assay [1] is on record as 0%; in assay [2], 11%; in [3] it was 0%; in the assay with JNK1, 12%; in the assay with JNK2, 15%; in the assay with JNK3 it was 3%. The “%Inh” value is reported as 23% with KIT-autoinhibited, 100% with KIT, 0% with LATS1 and 11% with LATS2.
